Data from PubChem BioAssay (EPA / NIEHS).
Inconclusive results are not listed. Active and inactive are the calls of the source. Rule for the calls, unless noted: active = hit-call score of the fitted dose curve at least 0.9, where 1 is the maximum; inactive = score below 0.9.

Experiments:
[1] = molecular target: Paired box protein Pax-6 (Homo sapiens) (UniProt P26367); assay: ATG_Pax6_CIS: Attagene CIS-FACTORIAL HepG2 Assay for human Paired Box 6 (PAX6) (AID 2282956); details: HepG2 CIS-FACTORIAL PAX6 reporter transcription, RNA readout; actives raise or lower the signal
Method in brief: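 Transient MRTU transfection of HepG2 → compound exposure 24 h → TriZol RNA, oligo(dT) RT → PCR, 6-FAM primer extension, HpaI cut → capillary electrophoresis; activity fitted both directions against DMSO.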

[2] = ATG_PXRE_CIS: Attagene CIS-FACTORIAL HepG2 Assay for human Pregnane X Receptor Element (PXRE) (AID 2282957); details: HepG2 Attagene CIS-FACTORIAL PXRE reporter, mRNA; actives raise or lower the signal
Method in brief: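 Transfect HepG2 with MRTUs (cis promoter elements); dose chemical, incubate 24 h; isolate RNA, RT with oligo(dT), PCR, 6-FAM label, HpaI cut, CE. Gain/loss fit vs DMSO.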

[3] = ATG_PPRE_CIS: Attagene CIS-FACTORIAL HepG2 Assay for human Peroxisome Proliferator-activated Response Element (PPRE) (AID 2282958); details: HepG2 PPRE cis-element reporter, Attagene transcription factor profiling; actives raise or lower the signal
Method in brief: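 In this cell-based multiplex, a PPRE cis element drives a reporter sequence in transiently transfected HepG2 cells. Following 24 h treatment, labeled cDNA amplicons are sized and quantified by capillary electrophoresis, with DMSO defining baseline.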

[4] = ATG_RORE_CIS: Attagene CIS-FACTORIAL HepG2 Assay for human RAR-related Orphan Receptor Element (RORE) (AID 2282959); details: HepG2 Attagene cis-factorial RORE reporter, mRNA; actives raise or lower the signal
Method in brief: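 Endogenous factor activity at a cis response element is read as reporter transcript levels in HepG2 cells, 24 h post-dose. Transcripts are quantified by RT-PCR with capillary electrophoresis, and data fitted in both directions against DMSO.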

[5] = ATG_Sox_CIS: Attagene CIS-FACTORIAL HepG2 Assay for human SRY-box transcription factor (SOX) (AID 2282960); details: HepG2 Attagene cis-factorial SOX reporter, mRNA; actives raise or lower the signal
Method in brief: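 Measures mRNA induction of a SOX1-associated reporter in HepG2 after 24 h dosing. Fluorescently labelled RT-PCR fragments are separated by capillary electrophoresis, and gain or loss relative to DMSO control is fitted.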

[6] = molecular target: Transcription factor Sp1 (Homo sapiens) (UniProt P08047); assay: ATG_Sp1_CIS: Attagene CIS-FACTORIAL HepG2 Assay for human Specificity Protein 1 (Sp1) (AID 2282961); details: HepG2 Sp1 cis-reporter transcription, actives raise or lower the signal
Method in brief: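 Cells: HepG2, transiently transfected with cis-regulated multiplexed reporters. Exposure: 24 h. Detection: reporter transcripts amplified, fluorescently labeled, restriction-digested and sized by capillary electrophoresis. Analysis: bidirectional fit relative to DMSO.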

[7] = molecular target: Signal transducer and activator of transcription 3 (Homo sapiens) (UniProt P40763); assay: ATG_STAT3_CIS: Attagene CIS-FACTORIAL HepG2 Assay for human Signal Transducer and Activator of Transcription 3 (STAT3) (AID 2282963); details: HepG2, Attagene cis-factorial STAT3 reporter transcription; actives raise or lower the signal
Method in brief: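 HepG2 cells transiently transfected with multiple cis-element-driven reporter units report endogenous transcription factor activity. After 24 h compound exposure, reporter mRNA is measured by RT-PCR, 6-FAM labelling, HpaI digestion and capillary electrophoresis. Fitted bidirectionally versus DMSO.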

[8] = ATG_TA_CIS: Attagene CIS-FACTORIAL HepG2 Assay for human TA Basal Promoter (AID 2282964); details: HepG2 Attagene CIS-factorial TA basal promoter reporter; actives raise or lower the signal
Method in brief: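 HepG2 cells transiently transfected with multiple reporter units under cis promoter elements, reporting endogenous transcription factor activity; this endpoint tracks the TA basal promoter as background control. Reporter mRNA after 24 h dosing measured by RT-PCR/capillary electrophoresis; bidirectional fits versus DMSO.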

[9] = ATG_TAL_CIS: Attagene CIS-FACTORIAL HepG2 Assay for human TAL Basal Promoter (AID 2282966); details: HepG2 Attagene cis-factorial TAL promoter reporter; actives raise or lower the signal;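 note: background control endpoint measuring basal TAL promoter reporter mRNA not a specific factor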
Method in brief: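 Fluorescence of labelled reporter cDNA fragments, resolved by capillary electrophoresis, gave the readout. Human HepG2 liver cells carried transiently transfected cis-element reporter units and were treated for 24 hours; activity was fitted bidirectionally against DMSO.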

[10] = ATG_TGFb_CIS: Attagene CIS-FACTORIAL HepG2 Assay for human Transforming Growth Factor (TGF) (AID 2282967); details: HepG2 Attagene CIS TGFb reporter, mRNA transcription; actives raise or lower the signal
Method in brief: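 HepG2 cells transiently transfected with cis-promoter-driven multiple reporter units measure endogenous TF activity; reporter mRNA quantified at 24 h by RT-PCR, FAM labeling, HpaI digestion and capillary electrophoresis. Bidirectional fit vs DMSO.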

[11] = molecular target: Estrogen receptor (Homo sapiens) (UniProt P03372); assay: ATG_ERa_TRANS: Attagene TRANS-FACTORIAL HepG2 Assay for human Estrogen Receptor alpha (ERa) (AID 2282970; active = hit-call score of the fitted dose curve at least 0.9, where 1 is the maximum); details: HepG2 Attagene TRANS ERa GAL4 reporter, mRNA
Method in brief: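 Human liver HepG2, transient transfection of multiple GAL4-UAS reporter units; TRANS format (exogenous NR-Gal4 chimera). 24 h dosing. Readout: reporter mRNA, RT-PCR, 6-FAM primer extension, HpaI digest, capillary electrophoresis. Positive direction vs DMSO.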

[12] = ATG_M_19_TRANS: Attagene TRANS-FACTORIAL HepG2 Assay for M19 Transcription Factor (Internal Marker) (AID 2282974; active = hit-call score of the fitted dose curve at least 0.9, where 1 is the maximum); details: HepG2 Attagene TRANS-FACTORIAL M19 internal marker reporter
Method in brief: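 Reporter mRNA induction was measured in transfected HepG2 cells 24 h after dosing. Endpoint fitted upward relative to DMSO and serves as a background control within the multiplexed TRANS panel.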

[13] = ATG_GAL4_TRANS: Attagene TRANS-FACTORIAL HepG2 Assay for GAL4 (Internal Marker) (AID 2282976; active = hit-call score of the fitted dose curve at least 0.9, where 1 is the maximum); details: HepG2 Attagene TRANS GAL4 internal marker reporter
Method in brief: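 First, HepG2 cells were transfected with reporter units under GAL4-UAS control. Next, they were treated with chemical for 24 h. Finally, RNA was reverse-transcribed, PCR-amplified, FAM-labelled and resolved by capillary electrophoresis, with induction scored against DMSO.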

[14] = ATG_SREBP_CIS: Attagene CIS-FACTORIAL HepG2 Assay for human Sterol Regulatory Element Binding (SREBP) (AID 2282962); details: HepG2 Attagene cis-factorial SREBP reporter, mRNA; actives raise or lower the signal
Method in brief: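 Transfected HepG2 (cis-regulated reporter library, endogenous TFs) → compound 24 h → total RNA → oligo(dT) RT → reporter-specific PCR → FAM primer extension, HpaI cut → CE fluorescence. Fit bidirectional vs DMSO.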

[15] = ATG_TCF_b_cat_CIS: Attagene CIS-FACTORIAL HepG2 Assay for human T-Cell-Factor with beta-catenin (TCF/b-cat) (AID 2282965); details: HepG2 TCF/beta-catenin cis-reporter transcription, actives raise or lower the signal
Method in brief: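 HepG2 cells transiently transfected with cis-promoter-driven multiplexed reporter units; reporter mRNA measured 24 h after dosing by RT-PCR, FAM labelling, HpaI digestion and capillary electrophoresis. Bidirectional fitting relative to DMSO baseline.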

[16] = ATG_VDRE_CIS: Attagene CIS-FACTORIAL HepG2 Assay for human Vitamin D Receptor Element (VDRE) (AID 2282968); details: HepG2 VDRE cis-reporter transcription, actives raise or lower the signal
Method in brief: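 Transiently transfected HepG2 cells carrying cis-regulated reporter transcription units were exposed for 24 h. Reporter mRNA was measured by RT-PCR with fluorescent labelling and capillary electrophoresis, and fitted in both directions against DMSO.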

[17] = molecular target: Steroid hormone receptor ERR1 (Homo sapiens) (UniProt P11474); assay: ATG_ERRa_TRANS: Attagene TRANS-FACTORIAL HepG2 Assay for human Estrogen-Related Receptor alpha (ERRa) (AID 2282971; active = hit-call score of the fitted dose curve at least 0.9, where 1 is the maximum); details: HepG2 Attagene TRANS reporter, ERRa transactivation
Method in brief: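 Reporter transcript induction was quantified by RT-PCR and capillary electrophoresis of FAM-labelled, HpaI-cut products after 24 h treatment of HepG2 cells carrying transiently transfected GAL4-UAS reporter units and an exogenous ERRa-Gal4 fusion; activity scored as increase over DMSO.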

[18] = molecular target: X-box-binding protein 1 (Homo sapiens) (UniProt P17861); assay: ATG_Xbp1_CIS: Attagene CIS-FACTORIAL HepG2 Assay for human X-box Binding Protein 1 (XBP1) (AID 2282972); details: HepG2 XBP1 cis-element reporter, Attagene multiplex; actives raise or lower the signal
Method in brief: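 HepG2, transient MRTU transfection (cis-promoter driven), 24 h compound exposure. Total RNA → oligo(dT) RT → PCR → 6-FAM labeling → HpaI cut → CE. Bidirectional fit vs DMSO.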

[19] = molecular target: Estrogen-related receptor gamma (Homo sapiens) (UniProt P62508); assay: ATG_ERRg_TRANS: Attagene TRANS-FACTORIAL HepG2 Assay for human Estrogen-Related Receptor gamma (ERRg) (AID 2282977; active = hit-call score of the fitted dose curve at least 0.9, where 1 is the maximum;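 note: hits increase reporter signal over DMSO so potencies reflect activators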); details: HepG2 Attagene TRANS reporter, ERRg transactivation
Method in brief: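 HepG2 cells transiently transfected with multiplexed GAL4-UAS reporter units driven by chimeric NR-Gal4 proteins; 24 h exposure. Reporter mRNA quantified by RT-PCR, fluorescent labelling, HpaI digestion and capillary electrophoresis; gain of signal vs DMSO.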

[20] = molecular target: Nuclear receptor subfamily 1 group I member 3 (Homo sapiens) (UniProt Q14994); assay: ATG_CAR_TRANS: Attagene TRANS-FACTORIAL HepG2 Assay for human Constitutive Androstane Receptor (CAR) (AID 2282969; active = hit-call score of the fitted dose curve at least 0.9, where 1 is the maximum;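 note: activators raise reporter mRNA above DMSO so AC50 marks induction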); details: HepG2 Attagene TRANS-FACTORIAL CAR reporter
Method in brief: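 HepG2 cells transiently transfected with GAL4-UAS reporter units; TRANS format reads activity of exogenous chimeric NR-Gal4 protein. After 24 h dosing, reporter mRNA quantified by RT-PCR, 6-FAM labelling and capillary electrophoresis; gain of signal fitted against DMSO.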

Measured: AC50

Estrogen-related receptor gamma (Homo sapiens), sequence (P62508 whole entry, looked up, the tested form may be a part): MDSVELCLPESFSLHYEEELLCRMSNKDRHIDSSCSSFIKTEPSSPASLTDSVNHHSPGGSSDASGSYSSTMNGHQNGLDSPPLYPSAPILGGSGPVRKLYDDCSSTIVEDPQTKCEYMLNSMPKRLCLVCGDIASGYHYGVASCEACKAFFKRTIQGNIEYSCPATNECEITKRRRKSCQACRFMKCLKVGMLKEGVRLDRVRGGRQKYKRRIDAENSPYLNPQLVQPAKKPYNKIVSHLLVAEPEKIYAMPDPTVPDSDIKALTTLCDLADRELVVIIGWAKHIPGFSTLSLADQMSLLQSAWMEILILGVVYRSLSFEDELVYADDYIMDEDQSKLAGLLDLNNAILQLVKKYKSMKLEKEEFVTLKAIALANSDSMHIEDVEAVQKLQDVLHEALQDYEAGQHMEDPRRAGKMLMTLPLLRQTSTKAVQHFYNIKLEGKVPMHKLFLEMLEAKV
Paired box protein Pax-6 (Homo sapiens), sequence (P26367 whole entry, looked up): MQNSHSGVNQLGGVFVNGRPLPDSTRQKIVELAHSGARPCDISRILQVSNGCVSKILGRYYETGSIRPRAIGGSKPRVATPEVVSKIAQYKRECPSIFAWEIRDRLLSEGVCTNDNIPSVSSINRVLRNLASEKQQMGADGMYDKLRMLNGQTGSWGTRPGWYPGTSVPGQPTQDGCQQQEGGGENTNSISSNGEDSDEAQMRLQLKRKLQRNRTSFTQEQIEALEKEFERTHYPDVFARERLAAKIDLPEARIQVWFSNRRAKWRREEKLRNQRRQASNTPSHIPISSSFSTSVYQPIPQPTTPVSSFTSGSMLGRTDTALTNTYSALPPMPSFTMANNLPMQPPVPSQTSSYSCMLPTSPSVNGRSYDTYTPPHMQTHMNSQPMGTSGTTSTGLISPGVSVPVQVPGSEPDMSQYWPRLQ
Signal transducer and activator of transcription 3 (Homo sapiens), sequence (P40763 whole entry, looked up): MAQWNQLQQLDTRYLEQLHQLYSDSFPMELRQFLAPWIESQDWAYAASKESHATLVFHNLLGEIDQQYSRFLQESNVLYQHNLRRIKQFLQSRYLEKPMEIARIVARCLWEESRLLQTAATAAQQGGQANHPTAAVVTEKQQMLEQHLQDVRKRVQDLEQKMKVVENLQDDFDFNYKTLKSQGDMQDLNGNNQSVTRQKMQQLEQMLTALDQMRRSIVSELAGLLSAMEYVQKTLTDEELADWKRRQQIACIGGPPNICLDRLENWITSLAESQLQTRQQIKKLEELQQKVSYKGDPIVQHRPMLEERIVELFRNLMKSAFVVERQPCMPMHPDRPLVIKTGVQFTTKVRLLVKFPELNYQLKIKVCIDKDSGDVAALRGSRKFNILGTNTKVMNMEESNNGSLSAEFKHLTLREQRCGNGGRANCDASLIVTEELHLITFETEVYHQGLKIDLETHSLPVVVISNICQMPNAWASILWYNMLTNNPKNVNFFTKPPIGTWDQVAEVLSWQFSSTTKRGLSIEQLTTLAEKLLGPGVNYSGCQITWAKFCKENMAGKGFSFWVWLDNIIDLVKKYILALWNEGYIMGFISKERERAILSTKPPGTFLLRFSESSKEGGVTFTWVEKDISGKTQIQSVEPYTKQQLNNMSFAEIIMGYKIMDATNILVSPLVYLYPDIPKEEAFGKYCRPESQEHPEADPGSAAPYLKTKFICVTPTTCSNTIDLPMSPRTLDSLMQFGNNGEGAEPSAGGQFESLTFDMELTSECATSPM
Estrogen receptor (Homo sapiens), sequence (P03372 whole entry, looked up, the tested form may be a part): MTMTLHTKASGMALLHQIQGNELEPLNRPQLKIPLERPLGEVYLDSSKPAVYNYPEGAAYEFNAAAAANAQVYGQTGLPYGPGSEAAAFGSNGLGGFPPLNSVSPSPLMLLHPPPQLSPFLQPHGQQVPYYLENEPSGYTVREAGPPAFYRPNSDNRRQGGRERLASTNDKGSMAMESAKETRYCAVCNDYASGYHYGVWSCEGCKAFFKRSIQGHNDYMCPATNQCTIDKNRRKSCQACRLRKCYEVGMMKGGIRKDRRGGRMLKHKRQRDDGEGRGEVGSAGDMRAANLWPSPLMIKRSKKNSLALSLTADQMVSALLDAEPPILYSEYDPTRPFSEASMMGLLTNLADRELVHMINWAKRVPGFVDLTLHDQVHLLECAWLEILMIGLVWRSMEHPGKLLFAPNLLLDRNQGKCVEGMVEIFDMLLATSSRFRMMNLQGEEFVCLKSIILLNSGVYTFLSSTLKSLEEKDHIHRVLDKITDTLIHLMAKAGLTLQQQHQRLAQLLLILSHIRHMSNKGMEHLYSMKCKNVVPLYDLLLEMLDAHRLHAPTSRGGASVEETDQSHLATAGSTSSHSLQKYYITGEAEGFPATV
Transcription factor Sp1 (Homo sapiens), sequence (P08047 whole entry, looked up): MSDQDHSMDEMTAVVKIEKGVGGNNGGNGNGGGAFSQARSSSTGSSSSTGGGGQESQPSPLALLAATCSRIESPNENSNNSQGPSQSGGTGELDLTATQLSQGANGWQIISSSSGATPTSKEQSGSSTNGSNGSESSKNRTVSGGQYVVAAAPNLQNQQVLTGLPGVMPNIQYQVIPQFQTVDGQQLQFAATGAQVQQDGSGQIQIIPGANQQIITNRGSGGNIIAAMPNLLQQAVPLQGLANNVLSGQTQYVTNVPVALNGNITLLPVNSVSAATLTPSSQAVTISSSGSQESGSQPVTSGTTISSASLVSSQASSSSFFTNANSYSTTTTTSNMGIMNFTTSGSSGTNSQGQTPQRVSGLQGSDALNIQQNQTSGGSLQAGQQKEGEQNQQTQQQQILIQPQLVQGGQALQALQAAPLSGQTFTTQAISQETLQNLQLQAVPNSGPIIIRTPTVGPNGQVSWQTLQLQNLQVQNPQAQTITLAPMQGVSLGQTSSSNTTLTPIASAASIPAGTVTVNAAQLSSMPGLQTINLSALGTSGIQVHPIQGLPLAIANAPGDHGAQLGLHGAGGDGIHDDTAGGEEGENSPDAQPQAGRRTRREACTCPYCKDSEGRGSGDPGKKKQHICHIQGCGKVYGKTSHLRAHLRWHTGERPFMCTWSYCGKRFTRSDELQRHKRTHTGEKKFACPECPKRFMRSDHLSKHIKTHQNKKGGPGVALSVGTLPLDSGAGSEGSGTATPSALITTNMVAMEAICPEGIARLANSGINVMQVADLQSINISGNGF
X-box-binding protein 1 (Homo sapiens), sequence (P17861 whole entry, looked up): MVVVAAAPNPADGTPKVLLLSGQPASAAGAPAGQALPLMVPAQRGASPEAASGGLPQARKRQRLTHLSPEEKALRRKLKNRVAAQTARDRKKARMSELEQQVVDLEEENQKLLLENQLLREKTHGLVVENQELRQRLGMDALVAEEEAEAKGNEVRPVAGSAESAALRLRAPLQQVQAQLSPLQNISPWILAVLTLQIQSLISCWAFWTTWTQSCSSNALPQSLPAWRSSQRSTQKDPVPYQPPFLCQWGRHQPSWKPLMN
Steroid hormone receptor ERR1 (Homo sapiens), sequence (P11474 whole entry, looked up, the tested form may be a part): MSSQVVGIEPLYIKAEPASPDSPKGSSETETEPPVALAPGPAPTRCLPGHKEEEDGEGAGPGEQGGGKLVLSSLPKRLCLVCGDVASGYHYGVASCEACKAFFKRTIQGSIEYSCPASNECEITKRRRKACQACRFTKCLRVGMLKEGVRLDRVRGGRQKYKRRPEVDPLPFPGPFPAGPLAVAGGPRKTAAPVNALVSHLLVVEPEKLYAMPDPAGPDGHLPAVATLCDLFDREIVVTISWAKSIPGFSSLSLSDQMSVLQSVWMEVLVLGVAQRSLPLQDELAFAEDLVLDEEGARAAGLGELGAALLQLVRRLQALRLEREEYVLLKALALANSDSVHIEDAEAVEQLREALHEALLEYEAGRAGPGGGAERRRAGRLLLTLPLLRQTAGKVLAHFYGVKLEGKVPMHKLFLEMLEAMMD
Nuclear receptor subfamily 1 group I member 3 (Homo sapiens), sequence (Q14994 whole entry, looked up, the tested form may be a part): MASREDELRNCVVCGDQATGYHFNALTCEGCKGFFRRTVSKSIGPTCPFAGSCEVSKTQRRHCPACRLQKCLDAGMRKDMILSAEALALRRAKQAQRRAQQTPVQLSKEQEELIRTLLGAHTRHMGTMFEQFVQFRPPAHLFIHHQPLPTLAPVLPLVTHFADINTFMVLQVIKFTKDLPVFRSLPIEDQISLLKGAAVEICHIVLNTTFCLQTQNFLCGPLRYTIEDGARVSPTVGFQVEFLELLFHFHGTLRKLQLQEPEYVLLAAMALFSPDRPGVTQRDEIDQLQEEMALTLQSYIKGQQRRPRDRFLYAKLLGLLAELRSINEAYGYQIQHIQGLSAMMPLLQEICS

C=C(C)C(=O)OCC(C)C
not listed: [14] | [15] | [16] | [17] | [18] | [19] | [20]
inactive: all other assays above

C1CN(SSN2CCOCC2)CCO1
not listed: [4] | [13] | [20]
inactive: all other assays above

O=c1c2ccccc2nnn1CCl
active: [2] 7.09 µM
not listed: [12] | [14] | [17] | [19]
inactive: all other assays above

CCCCC/C=C\C/C=C\CCCCCCCC(=O)OC
inactive: [3] | [4] | [5] | [6] | [7] | [9] | [10] | [20] | [18]
active: [1] 73.3 µM | [2] 5.54 µM | [8] 100 µM

CC(=O)c1ccc[nH]1
not listed: [10] | [14] | [16] | [17] | [19] | [20]
inactive: all other assays above

CCCCCCCCCCC=CC#N
active: [2] 27.5 µM | [11] 73.1 µM
not listed: [4] | [13] | [17] | [19]
inactive: all other assays above

NNC(=O)c1cccc(C(=O)NN)c1
not listed: [7] | [11] | [12] | [14] | [17] | [19] | [20]
inactive: all other assays above

CCCCCCCCc1ccc(Nc2ccc(CCCCCCCC)cc2)cc1
active: [2] 6.3 µM | [16] 19.8 µM
not listed: [4] | [13] | [20]
inactive: all other assays above

OCCCS
not listed: [7] | [10] | [11] | [15] | [17] | [19] | [20]
inactive: all other assays above

CCc1nccnc1C
not listed: [4] | [11] | [20]
inactive: all other assays above

CC/C=C\CCOC(=O)CCCCC
not listed: [4] | [12] | [19] | [20]
inactive: all other assays above

CC1(C)O[C@@H]2C[C@H]3[C@@H]4C[C@H](F)C5=CC(=O)C=C[C@]5(C)[C@@]4(F)[C@@H](O)C[C@]3(C)[C@]2(C(=O)CO)O1
active: [2] 6.12 µM | [11] 9.67 µM
not listed: [4] | [12] | [13] | [17] | [19] | [20]
inactive: all other assays above

O=S(=O)(O)CC(O)CCl (stereo unspecified)
not listed: [4] | [11] | [12] | [17] | [19] | [20]
inactive: all other assays above

CN(C)c1ccc(N=Nc2ccccc2C(=O)O)cc1
inactive: [14] | [7] | [8] | [9] | [10] | [11]
active: [1] 35.1 µM | [2] 26.3 µM | [3] 17.8 µM | [5] 24.9 µM | [6] 40.8 µM | [15] 31.4 µM | [16] 16.4 µM | [18] 9.33 µM

Cc1cc(C)c(C)c(O)c1
active: [2] 42.3 µM
not listed: [10] | [12] | [14] | [19]
inactive: all other assays above

COC(=O)c1c(C)cc(O)c(C)c1O
active: [11] 38.7 µM
not listed: [7] | [8] | [17] | [19] | [20]
inactive: all other assays above

CC(C)C(=O)C(C)C
active: [1] 42.4 µM | [5] 19.5 µM | [15] 61.5 µM | [16] 55.2 µM | [18] 34.7 µM
not listed: [4] | [11] | [12] | [13] | [19] | [20]
inactive: all other assays above
